Assay results reported in PubChem BioAssay (NCI).
Compounds without any hit were thinned out: in the full panel of roughly 83,000, 20% have a hit.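 Percent growth is the endpoint: 0 to 100 indicates growth inhibition (40 means 60% inhibition), 0 means no net growth, and negative values indicate cell death.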 A number with no mark means an inactive call. Active and inactive are the calls of the source.

Each compound was assayed on HOP-92 NSCLC (assay: NCI-60 one-dose screen, 48 h (100 = growth as untreated, 0 = no growth, -100 = all killed)). Details: 10 µM.
Protocol: Growth inhibition of the HOP-92 human Non-Small Cell Lung tumor cell line is measured as a screen for anti-cancer activity. Cells are grown in 96 well plates and exposed to the test compound for 48 hours. Compounds are tested at a single concentration, which is 10^-5 M for most compounds. The reported endpoint is percent growth (GI% or GIPRCNT), where numbers from 0 - 100% represent growth inhibition, and numbers from -100% - 0 represent cell death. For example, a value of 40 represents 60% growth inhibition. A value of 0 means no net growth occurred over the course of the experiment. A value of -40 indicates 40% of cells at the beginning of the experiment died by the end of the experiment. A value of -100 means all cells are dead at the end of the experiment.
NCI-60 Human Tumor Cell Lines Screen was performed using the standard one-dose NCI protocol, which is described in more detail at https://dtp.cancer.gov/discovery_development/nci-60/default.htm.
Compounds with GIPRCNT values below 10 were considered active. Activity score was based on GIPRCNT using the following formula: […]
Score is 0 for GIPRCNT values of 100 or above, 50 for GIPRCNT values of 0, and 100 for GIPRCNT values of -100.

**Q.** Which growth does the source give for `O=C1C=C(Nc2cccc(Br)c2)c2ccccc2C1=O` here?
**A.** 39.1%

**Q.** How did the growth turn out when `Cc1ccc(S(=O)(=O)N/N=C2\CCCc3ccccc32)cc1` was run?
**A.** 99.5%

**Q.** With `CC(CN(C)C)Oc1ccc(OC(C)CN(C)C)c2c1C(=O)c1ccccc1C2=O` (stereo not given) as the compound, how does the growth read?
**A.** 49.1%

**Q.** For `CC(C)(C)OC(=O)CN1CCc2c(sc3ncnc(N/N=C/c4cccc5ccccc45)c23)C1`, which growth is on record?
**A.** 54.9%

**Q.** Which growth does the source give for `CN1CCN(CCC(=O)Nc2cccc(-n3cc(-c4ccncc4)c(-c4ccc(Cl)c(O)c4)n3)c2)CC1` here?
**A.** 27.9%

**Q.** Which growth does the source give for `O=C(CCNC(=O)c1nc(-c2ccccc2)n(-c2ccc(Cl)cc2)n1)NO` here?
**A.** 108%

**Q.** `O=[N+]([O-])c1cccc(/C=N/NC(=S)NC23CC4CC(CC(C4)C2)C3)c1` was tested. Which growth did it give?
**A.** 64%

**Q.** `C=CCSC(CC)(CC)C(=O)NC` was tested. Which growth did it give?
**A.** 106%

**Q.** For `CCCN(CCC)C(=O)[C@H](CC)[C@@H]1CC[C@@H](C)[C@@H]([C@H](C)[C@@H](O)[C@@H](C)C(=O)[C@H](CC)C2O[C@]3(C=C[C@@H](O)[C@]4(CC[C@@](C)([C@H]5CC[C@](O)(CC)[C@H](C)O5)O4)O3)[C@H](C)C[C@@H]2C)O1` (stereo not given in full), which growth is on record?
**A.** -21.1% (active)

**Q.** `CNC(=O)c1cn(C2CC2)c2cc(N3CCN(C(=O)c4cc(OC)c(OC)c(OC)c4)CC3)c(F)cc2c1=O` was tested. Which growth did it give?
**A.** 92.3%

**Q.** With `N#CC1=C(N)Oc2cc(N)ccc2C1c1cccnc1` (stereo not given) as the compound, how does the growth read?
**A.** 111%

**Q.** How did the growth turn out when `COc1cc(-c2nn(-c3cccc(NC(=O)NCCNC(=O)c4cccc(C(F)(F)F)c4)c3)cc2-c2ccncc2)ccc1Cl` was run?
**A.** 42.5%

**Q.** With `CCN(CC)CCCC(C)N=C(C1=C(C(=NC(C)CCCN(CC)CC)c2cccc(OC)c2)C(=O)NC1=O)c1cccc(OC)c1` (stereo not given) as the compound, how does the growth read?
**A.** -66.1% (active)

**Q.** For `Nc1cc(-c2ccncc2)c[nH]c1=O`, which growth is on record?
**A.** 90.9%

**Q.** For `OCC1OC2C(NC(=S)N2c2ccccc2)C(O)C1O` (stereo not given), which growth is on record?
**A.** 90.5%

**Q.** Which growth does the source give for `S=C(NCc1ccccc1)NCc1ccccc1` here?
**A.** 99.3%

**Q.** `COc1ccc2nc(-c3ccc(Cl)cc3)cc(-c3nnc(SC/C(=N\O)c4ccccc4)n3-c3ccccc3)c2c1` was tested. Which growth did it give?
**A.** 95.4%

**Q.** For `CC1/C=C/C=C/C=C/C=C/C=C/C=C/C=C/C(O[C@@H]2O[C@H](C)[C@H](O)[C@@H](O)[C@@H]2N)CC(O)C(C(=O)O)C(O)CC(=O)CC(O)CC(O)CC(O)CC(=O)CCCC(=O)CC(=O)OC1C(C)CC(C)C(O)CC(=O)c1ccc(N)cc1` (stereo not given in full), which growth is on record?
**A.** -88.2% (active)

**Q.** For `COc1cc(/C=C2\CCCC3=C2NC(N)=NC3c2cc(OC)c(OC)c(OC)c2)cc(OC)c1OC` (stereo not given), which growth is on record?
**A.** -1% (active)

**Q.** How did the growth turn out when `COc1ccc2cc(-c3nc4ccccc4s3)c(Cl)nc2c1OC` was run?
**A.** 85.3%

**Q.** `O=C1NC(=O)c2c(CCCSc3nc4ccccc4c(=O)n3CCc3ccccc3)cccc21` was tested. Which growth did it give?
**A.** 94.5%

**Q.** Which growth does the source give for `O=C(/C=C/C=C/c1c(C2CC2)nc2ccccc2c1-c1ccc(F)cc1)c1cccs1` here?
**A.** 9.27% (active)

**Q.** `CCCCN(CCCC)C(=O)[C@H](CC)[C@@H]1CC[C@@H](C)[C@@H]([C@H](C)[C@@H](O)[C@@H](C)C(=O)[C@H](CC)C2O[C@]3(C=CC(=O)[C@]4(CC[C@@](C)([C@H]5CC[C@](O)(CC)[C@H](C)O5)O4)O3)[C@H](C)C[C@@H]2C)O1` (stereo not given in full) was tested. Which growth did it give?
**A.** -6.89% (active)

**Q.** Which growth does the source give for `COc1ccc(-c2nnc(SCC(=O)Nc3ccc(C(=O)/C=C/c4ccccc4)cc3)n2-c2ccccc2)cc1OC` here?
**A.** 78.4%

**Q.** Which growth does the source give for `Cc1ccc(/C=C/C(=O)C(=O)/C=C/c2ccc(C)cc2)cc1` here?
**A.** 108%

**Q.** With `COc1cc(-c2nn(-c3cccc(NC(=O)CCNc4ccc(N5CCOCC5)cc4)c3)cc2-c2ccncc2)ccc1Cl` as the compound, how does the growth read?
**A.** -6.34% (active)

**Q.** For `C[C@H]1[C@H](OC(=O)CCC(=O)O)O[C@@H]2O[C@]3(C)CC[C@H]4[C@H](C)CC[C@@H]1[C@@]24OO3`, which growth is on record?
**A.** 41.6%

**Q.** Which growth does the source give for `COc1cc(/C=C/c2cc(/C=C/c3ccc(O)c(OC)c3)[nH]c(=O)n2)ccc1O` here?
**A.** 33.7%

**Q.** For `CC[C@@H](C(=O)[C@H](C)[C@H](O)[C@@H](C)[C@H]1O[C@H]([C@@H](CC)C(=O)O)CC[C@H]1C)C1O[C@]2(C=C[C@@H](O)[C@]3(CC[C@@](C)([C@H]4CC[C@](O)(CC)[C@H](C)O4)O3)O2)[C@H](C)C[C@@H]1C` (stereo not given in full), which growth is on record?
**A.** 24%

**Q.** `O=C1c2ccccc2C(=O)c2c1ccc(C(Br)Br)c2[N+](=O)[O-]` was tested. Which growth did it give?
**A.** 38.8%

**Q.** How did the growth turn out when `C1CN(CC2CCC(CN3CCOCC3)O2)CCO1` (stereo not given) was run?
**A.** 120%

**Q.** `COc1ccc2c(c1)OC(N)=C(C#N)C2c1cc(OC)c(OC)c(OC)c1` (stereo not given) was tested. Which growth did it give?
**A.** -0.922% (active)

**Q.** How did the growth turn out when `COc1ccc(/C=C2\CCCC3=C2NC(N)=NC3c2ccc(OC)cc2)cc1` (stereo not given) was run?
**A.** 68.6%

**Q.** Which growth does the source give for `O=C(O)c1cc([N+](=O)[O-])ccc1Oc1ccccc1` here?
**A.** 65.8%

**Q.** Which growth does the source give for `Cc1cc(C)nc(NS(=O)(=O)c2ccc(Nc3nc4nc(NCc5ccccc5)nc(-c5ccc(O)cc5)c4c(=O)[nH]3)cc2)n1` here?
**A.** -11.1% (active)

**Q.** With `O=C(NCCCNS(=O)(=O)c1ccc(Cl)cc1)Nc1ccc(-n2cc(-c3ccncc3)c(-c3ccc(Cl)c(O)c3)n2)cc1` as the compound, how does the growth read?
**A.** 37.3%

**Q.** With `COc1ccc(-c2nn(-c3cccc(Cl)c3)cc2-c2c(C#N)c(=O)n3[nH]c(-c4ccc(C)cc4)nc3c2C#N)cc1` as the compound, how does the growth read?
**A.** 59.2%

**Q.** For `COc1ccc(/C=C/c2nnc(/C=C/c3ccc(OC)c(OC)c3)o2)cc1OC`, which growth is on record?
**A.** 20.4%

**Q.** Which growth does the source give for `O=[N+]([O-])c1cc(Cl)cc(Cl)c1O` here?
**A.** 105%

**Q.** How did the growth turn out when `O[C@@H]1CO[C@H]2[C@@H]1OC[C@@H]2O` was run?
**A.** 108%
